Inconclusive results are not listed. A call without a number means that no potency is given here. The source made the active and inactive calls. The call rests on the fitted dose curve; in most records, active means well fitted curve in the direction sought with a large enough effect; inconclusive means small, poorly fitted or top-dose-only effect, or another doubt; inactive means no such curve, though single readings can be large or run the other way.

35 molecules from PubChem BioAssay (NCATS) can be followed below.

The target of the assay is Metallo-beta-lactamase type 2 (Klebsiella pneumoniae) (UniProt C7C422). The assay is described as follows: qHTS to identify inhibitors of the New Delhi Metallo-beta-lactamase (NDM): assay validation screen against the NCATS LOPAC Collection (AID 1794843).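 Further: nitrocefin turnover by NDM-1 measured as 485 nm absorbance at plateau.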 The note with it: NDM-1 enzyme, nitrocefin hydrolysis, absorbance 485 nm; series mostly up to 38.4 µM. The gist of the method: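 NDM-1 at 2 nM final in 50 mM HEPES pH 7.0, 1 uM ZnSO4, 0.01% Tween20, preincubated with LOPAC compounds pinned in DMSO; 50 uM nitrocefin (stock) added. Hydrolysis read as absorbance at 485 nm in the plateau phase.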
Chain of Metallo-beta-lactamase type 2 (Klebsiella pneumoniae) (C7C422 whole entry, looked up): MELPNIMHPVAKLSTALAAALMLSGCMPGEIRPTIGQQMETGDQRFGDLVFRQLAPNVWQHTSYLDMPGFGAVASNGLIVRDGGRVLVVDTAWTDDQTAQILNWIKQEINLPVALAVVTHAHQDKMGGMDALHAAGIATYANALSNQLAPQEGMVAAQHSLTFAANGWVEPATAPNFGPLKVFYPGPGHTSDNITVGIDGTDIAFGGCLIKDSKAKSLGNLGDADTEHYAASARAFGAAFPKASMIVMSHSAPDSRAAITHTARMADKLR
Take `CCCCN(CC)c1nc(C)nc2c1c(C)cn2-c1c(C)cc(C)cc1C`: the Potency result is “inactive”.

With `NC(N)=NC(=O)c1nc(Cl)c(N2CCCCCC2)nc1N`, the Potency entry was “inactive”.

Take `O=[N+]([O-])c1ccc2c(c1)S(=O)(=O)C=C2`: the Potency result is “inactive”.

Regarding `COc1ccccc1CN[C@@H]1CCCN[C@@H]1c1ccccc1`, the Potency result was “inactive”.

As for `CC(=O)SCC[N+](C)(C)C`, the Potency result was “inactive”.

Consider `CC[C@H]1OC(=O)[C@H](C)C(O[C@H]2C[C@@](C)(OC)[C@@H](O)[C@H](C)O2)[C@H](C)[C@@H](OC2O[C@H](C)C[C@H](N(C)C)[C@H]2O)[C@](C)(O)C[C@@H](C)CN(C)[C@H](C)[C@@H](O)[C@]1(C)O` (stereo not given in full), for which the Potency entry was “inactive”.

With `O=C(CCSCc1ccco1)NNC(=O)N1Cc2ccccc2Oc2ccc(Cl)cc21`, the Potency entry was “inactive”.

Turning to `O=C(Nc1ccncc1)c1cc([N+](=O)[O-])ccc1Cl`, the Potency result was “inactive”.

For the molecule `CC[C@@H](C)[C@H]1O[C@]2(CC[C@H]1C)C[C@@H]1C[C@@H](CC=C(C)[C@@H](O[C@H]3C[C@H](OC)[C@@H](O[C@H]4C[C@H](OC)[C@@H](O)[C@H](C)O4)[C@H](C)O3)[C@@H](C)C=CC=C3CO[C@@H]4[C@H](O)C(C)=C[C@@H](C(=O)O1)[C@]34O)O2`, the Potency result is “inactive”.

For `O=C(O)CC1CCCc2ccccc2C1O` (stereo not given), the Potency entry was “inactive”.

Regarding `NCCCCC(=O)O`, the Potency result was “inactive”.

`C=CC(C)=C[C@@]1(C)SC(=O)C(C)=C1O`: the Potency entry was “inactive”.

`C[N+]1(C)C2CC(OC(=O)[C@H](CO)c3ccccc3)CC1C1OC12` (stereo not given in full): the Potency entry was “inactive”.

Turning to `COc1cc(C(O)CO)ccc1OS(=O)(=O)O` (stereo not given), the Potency result was “inactive”.

With `O=C(Nc1ccc2c(c1)CCN(Cc1ncn[nH]1)C2)c1ccccc1-c1ccc(C(F)(F)F)cc1`, the Potency entry was “inactive”.

As to `NC[C@H]1O[C@@H](n2cnc3c(N)ncnc32)[C@H](O)[C@@H]1O`, the Potency result was “inactive”.

In the case of `Cn1cc(C2=C(c3ccc(Cl)cc3Cl)C(=O)NC2=O)c2ccccc21`, the Potency result is “inactive”.

In the case of `CN(C)c1nc(N)c(C(=O)N=C(N)N)nc1Cl`, the Potency entry was “inactive”.

Consider `CCCCCCCC/C=C\CCCCCCCC(=O)NCCO`, for which the Potency entry was “inactive”.

For the molecule `O=C1NC(O)=NC1(c1ccccc1)c1ccccc1`, the Potency result is “inactive”.

With `O=C(O)CCCC[C@@H]1CCSS1`, the Potency entry was “inactive”.

As for `O=C(O)c1cc(=O)c2c(Cl)cc(Cl)cc2[nH]1`, the Potency entry was “inactive”.

As for `O=C1/C(=C/c2ccsc2)CC/C1=C\c1cccs1`, the Potency result was “inactive”.

Take `COc1ccc2c(c1)CCC1C2CC[C@@]2(C)C1CC[C@@H]2NCCCCCCN1C(=O)CCC1=O` (stereo not given in full): the Potency entry was “inactive”.

In the case of `COc1cc(OC)cc(-c2cc3cnc(N)nc3nc2NC(=O)NC(C)(C)C)c1`, the Potency result is “inactive”.

`O=C1NC(=O)/C(=C/c2ccc3nccnc3c2)S1`: the Potency result was “inactive”.

With `Cc1cc(NC(=O)Nc2ccc3c(ccn3C)c2)sn1`, the Potency result is “inactive”.

In the case of `Clc1ccc(N2CCN(Cc3cc4ccccn4n3)CC2)cc1`, the Potency result was “inactive”.

On to `COC(=O)c1c(C)[nH]c(C)c1C(=O)c1ccccc1Cc1ccccc1`, for which the Potency entry is “inactive”.

For the molecule `O=C(Nc1ccc2[nH]ncc2c1)C1CCC1`, the Potency entry is “inactive”.

In the case of `Cn1c(=O)c2[nH]c(-c3ccccc3)nc2n(C)c1=O`, the Potency result was “inactive”.

Take `CCC1C(=O)OCC1Cc1cncn1C` (stereo not given): the Potency entry was “inactive”.

On to `CC(C)NC[C@H](O)COc1cccc2[nH]ccc12`, for which the Potency result was “inactive”.

On to `O=C(O)c1cc([N+](=O)[O-])ccc1NCCCc1ccccc1`, for which the Potency result is “inactive”.

As to `Nc1nc(OCC2CCCCC2)c2[nH]cnc2n1`, the Potency result was “inactive”.
